Experimental findings from PubChem BioAssay (NCATS) are described below.

In one test the test system is MKL-2. Description: qHTS assay to identify novel small-molecules to repurpose for Merkel cell carcinoma treatment (AID 1296009). Further: nearly all actives have a fitted effect of over 60% in size. Conditions: MCC and control cell lines, CellTiter-Glo viability, 72 h; series mostly up to 46 µM. A digest of the protocol:
(§1)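 72 hr, 37 degree celsius; NPC 8-pt / MIPE 11-pt dose response; compound pinned in DMSO; CellTiter-Glo, 10 min RT, luminescence; normalized to no-cell and DMSO controls.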
(In general: qHTS replaces the single test concentration by a dilution series.)

The next test has as its system UISO. The description is as above. Conditions: MCC and control cell lines, CellTiter-Glo viability, 72 h; series mostly up to 46 µM. A digest of the protocol: as §1
The test system of the next test is WaGa. The description is as above. Conditions: MCC and control cell lines, CellTiter-Glo viability, 72 h; series mostly up to 46 µM. In short, it runs like this: as §1
The test system of another test is C33A. Description: Primary qHTS to identify gynecologic anti-cancer compounds using libraries of approved drugs and bioactive compounds (AID 1345084). Further: nearly all actives have a fitted effect of over 55% in size. Further: potency means the concentration at half of the fitted maximal effect. Conditions: Gynecologic cancer cell panel viability, ATPlite luminescence, 48 h; series mostly up to 57.5 µM. In short, it runs like this:
(§2)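 48 h compound exposure at 37 C, 5% CO2; five-point qHTS. ATPlite luminescence readout of cell ATP.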

A further test relates to CAOV3. The test is described as above. Conditions: Gynecologic cancer cell panel viability, ATPlite luminescence, 48 h; series mostly up to 57.5 µM. A digest of the protocol: as §2
(ATP-based viability assays read luminescence as a measure of living cells.)

The subject of a further test is CASKI. The description is as above. Conditions: Gynecologic cancer cell panel viability, ATPlite luminescence, 48 h; series mostly up to 57.5 µM. In short, it runs like this:
as §2

In the next test the test system is Es-2. Described as above. Conditions: Gynecologic cancer cell panel viability, ATPlite luminescence, 48 h; series mostly up to 57.5 µM. In short, it runs like this:
as §2

Another test concerns HeLa. The description is as above. Conditions: Gynecologic cancer cell panel viability, ATPlite luminescence, 48 h; series mostly up to 57.5 µM. In short, it runs like this: as §2
The next test relates to Hek293T. The description is as above. Conditions: Gynecologic cancer cell panel viability, ATPlite luminescence, 48 h, control line for the selectivity index; series mostly up to 57.5 µM. A digest of the protocol:
as §2

Inconclusive results are not listed. A number with no mark means an inactive call. Calls of active or inactive are those of the source. The call rests on the fitted dose curve; in most records, active means well fitted curve in the direction sought with a large enough effect; inconclusive means small, poorly fitted or top-dose-only effect, or another doubt; inactive means no such curve, though single readings can be large; an effect the other way counts as inactive or inconclusive.

Consider `Cc1cc(O)c(C(C)C)cc1Cl`, for which the Potency result in the test on MKL-2, in the test with UISO, in the test on WaGa, in the test with C33A, with CAOV3 and in the test with CASKI was “inactive” throughout. Moreover, the Potency result in the test with Es-2, in the test with HeLa and in the test on Hek293T was “inactive” in each case.
For `CCC(=O)c1c(O)cc(O)cc1O`, the Potency entry in the test with MKL-2, with UISO, in the test with WaGa, in the test on C33A, in the test with CAOV3 and in the test on CASKI was “inactive” in each case. The Potency result in the test on Es-2, in the test with HeLa and in the test with Hek293T was “inactive” throughout.
With `Cc1ccc(Nc2c(F)cccc2Cl)c(CC(=O)O)c1`, the Potency entry in the test on MKL-2, with UISO, in the test on WaGa, in the test with C33A, with CAOV3 and in the test on CASKI was “inactive” in each case. In addition, the Potency entry in the test on Es-2, with HeLa and in the test with Hek293T was “inactive” in each case.
As for `CN(C)CCOc1ccccc1Cc1ccccc1`, the Potency entry with MKL-2, in the test with UISO, in the test with WaGa, in the test with C33A, in the test with CAOV3 and with CASKI was “inactive” each time. Also, the Potency result with Es-2, with HeLa and with Hek293T was “inactive” each time.
With `CCOC(=O)OC(C)OC1=C(C(=O)Nc2ccccn2)N(C)S(=O)(=O)c2ccccc21` (centres undefined), the Potency entry in the test on MKL-2, in the test with UISO, in the test on WaGa, in the test with C33A, in the test on CAOV3 and in the test with CASKI was “inactive” throughout. For the same molecule, the Potency entry with Es-2, in the test with HeLa and with Hek293T was “inactive” each time.
In the case of `CN(C)CC/C=C1/c2ccccc2COc2ccc(CC(=O)O)cc21`, the Potency result in the test on MKL-2, with UISO, in the test with WaGa, with C33A, in the test on CAOV3 and with CASKI was “inactive” each time. Also, the Potency entry with Es-2, with HeLa and in the test on Hek293T was “inactive” throughout.
Consider `C[C@H](CCC(=O)O)[C@H]1CC[C@H]2[C@@H]3C(=O)C[C@@H]4CC(=O)CC[C@]4(C)[C@H]3CC(=O)[C@]12C`, for which the Potency entry in the test with MKL-2, in the test with UISO, with WaGa, in the test on C33A, in the test with CAOV3 and in the test with CASKI was “inactive” in each case. The Potency result with Es-2, in the test with HeLa and in the test with Hek293T was “inactive” each time.
Consider `CCC(C(=O)OCCN(CC)CC)c1ccccc1` (centres undefined), for which the Potency result in the test on MKL-2, in the test with UISO, with WaGa, in the test with C33A, with CAOV3 and with CASKI was “inactive” each time. The Potency result in the test with Es-2, in the test with HeLa and with Hek293T was “inactive” each time.
In the case of `CC1(C)OC[C@@H](COC(=O)CCc2ccc(OC[C@@H](O)CNCCNC(=O)N3CCOCC3)cc2)O1`, the Potency result in the test with MKL-2, in the test with UISO, with WaGa, with C33A, in the test on CAOV3 and in the test on CASKI was “inactive” throughout. Besides, the Potency entry in the test with Es-2, in the test with HeLa and with Hek293T was “inactive” each time.
`C[C@]12CC[C@H]3[C@@H](CCC4=CC(=O)CC[C@@]43C)[C@@H]1CC[C@@H]2C(=O)CO`: the Potency result in the test on MKL-2, in the test on UISO, in the test on WaGa, in the test on C33A, in the test on CAOV3 and with CASKI was “inactive” throughout. Also, the Potency result in the test with Es-2 and in the test with Hek293T was “inactive” in each case. Moreover, the Potency in the test on HeLa was 3.55 µM (active).
Turning to `O=C1OC2(c3ccc(O)cc3Oc3cc(O)ccc32)c2ccccc21`, the Potency entry in the test with MKL-2, with UISO, with WaGa, with C33A, in the test with CAOV3 and in the test with CASKI was “inactive” each time. The Potency entry with Es-2, in the test on HeLa and with Hek293T was “inactive” in each case.
In the case of `O=C1OC(c2ccc(O)cc2)(c2ccc(O)cc2)c2ccccc21`, the Potency result with MKL-2, in the test on UISO, in the test on WaGa, in the test on C33A, in the test with CAOV3 and in the test on CASKI was “inactive” in each case. For the same molecule, the Potency result in the test with Es-2, in the test on HeLa and in the test on Hek293T was “inactive” in each case.
On to `COc1cc(OC)cc(OC)c1`, for which the Potency entry with MKL-2, in the test with UISO, with WaGa, with C33A, with CAOV3 and in the test on CASKI was “inactive” each time. Besides, the Potency entry with Es-2, with HeLa and in the test with Hek293T was “inactive” in each case.
For the molecule `CCCCCCc1ccc(O)cc1O`, the Potency entry in the test with MKL-2, in the test with UISO, in the test on WaGa, with C33A, in the test on CAOV3 and in the test with CASKI was “inactive” each time. Also, the Potency entry in the test with Es-2, in the test with HeLa and in the test with Hek293T was “inactive” throughout.
On to `Cc1ccnc(NS(=O)(=O)c2ccc(N)cc2)n1`, for which the Potency entry in the test on MKL-2, in the test on UISO, with WaGa, in the test with C33A, in the test on CAOV3 and in the test with CASKI was “inactive” throughout. Besides, the Potency result in the test on Es-2, in the test with HeLa and in the test on Hek293T was “inactive” each time.
For the molecule `Cc1c(C(C)C)c(=O)n(-c2ccccc2)n1C`, the Potency result with MKL-2, in the test with UISO, in the test with WaGa, in the test on C33A, in the test with CAOV3 and in the test on CASKI was “inactive” each time. In addition, the Potency entry in the test on HeLa and in the test on Hek293T was “inactive” each time.
Turning to `Cc1onc(-c2c(Cl)cccc2Cl)c1C(=O)N[C@@H]1C(=O)N2[C@@H]1SC(C)(C)[C@@H]2C(=O)O`, the Potency result with MKL-2, in the test on UISO, with WaGa, with C33A, with CAOV3 and in the test on CASKI was “inactive” throughout. In addition, the Potency result in the test with Es-2, in the test with HeLa and in the test on Hek293T was “inactive” throughout.
In the case of `CC1(C)O[C@@H]2C[C@H]3[C@@H]4C[C@H](F)C5=CC(=O)CC[C@]5(C)[C@H]4[C@@H](O)C[C@]3(C)[C@]2(C(=O)CO)O1`, the Potency result with MKL-2, in the test on UISO, in the test with WaGa, in the test on C33A, in the test with CASKI and in the test with Es-2 was “inactive” throughout. Further, the Potency entry in the test on HeLa and in the test on Hek293T was “inactive” each time.
With `Nc1ccc(C(=O)O)cc1`, the Potency result with MKL-2, with UISO, in the test on WaGa, in the test on C33A, in the test with CAOV3 and with CASKI was “inactive” in each case. In addition, the Potency result in the test with Es-2, with HeLa and with Hek293T was “inactive” throughout.
`CCN1CCC[C@H]1CNC(=O)c1c(OC)ccc(Br)c1OC`: the Potency result with MKL-2, in the test with UISO, in the test with WaGa, with C33A, in the test with CASKI and in the test with Es-2 was “inactive” each time. Further, the Potency entry with HeLa and in the test on Hek293T was “inactive” each time.
For `CC[N+](CC)(CCNC(=O)C(=O)NCC[N+](CC)(CC)Cc1ccccc1Cl)Cc1ccccc1Cl`, the Potency result in the test with MKL-2, with UISO, in the test on WaGa, in the test on C33A, with CAOV3 and in the test on CASKI was “inactive” throughout. Further, the Potency entry in the test on Es-2, with HeLa and in the test on Hek293T was “inactive” each time.
In the case of `C=CCc1ccc(O)c(OC)c1`, the Potency result in the test with MKL-2, in the test with UISO, in the test on WaGa, in the test on C33A, in the test with CASKI and in the test on Es-2 was “inactive” throughout. Moreover, the Potency entry in the test with HeLa and in the test on Hek293T was “inactive” each time.
